# Laboratory results taken from PubChem BioAssay AID1159580 (chemical genetic matrix, 2015).
# The campaign covered roughly 5,500 compounds. About 2,000 (36%) were called active. About 18% were inconclusive and are not listed. The list shows a part of the results. A number with no mark means an inactive call. Cut-off read from the data, not from the text of the source: active = normalized growth mostly below about 0.91 (no sharp cut-off); inconclusive = no clear call, values can overlap the other calls; inactive = mostly above about 0.92.
# Test: chemical genetic growth profiling, strain panel (AID 1159580);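 note: tested at 20 µM; growth read once vehicle control cultures reached saturation at 30 °C; 1 = growth at the plate median or of vehicle wells; lower values mean less growth of the strain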
# Details: growth OD
compound,measurement,setting,value
COc1ccc(C(c2ccc(OC)cc2)C(Cl)(Cl)Cl)cc1,normalized growth,"S. cerevisiae deletion strains, locus YJR043C, strain POL32, active compounds read low",0.987
same,normalized growth,"S. cerevisiae deletion strains, locus YJR075W, strain HOC1, active compounds read low",1.01
same,normalized growth,"S. cerevisiae deletion strains, locus YKL009W, strain mrt4, active compounds read low",0.949
same,normalized growth,"S. cerevisiae deletion strains, locus YKL068W, active compounds read low",0.995
same,normalized growth,"S. cerevisiae deletion strains, locus YKL085W, strain MDH1 (second series), active compounds read low",0.999
same,normalized growth,"S. cerevisiae deletion strains, locus YKL085W, strain MDH1, active compounds read low",0.999
same,normalized growth,"S. cerevisiae deletion strains, locus YKL160W, strain elf1, active compounds read low",1
same,normalized growth,"S. cerevisiae deletion strains, locus YKL190W, strain CNB1, active compounds read low",1.01
same,normalized growth,"S. cerevisiae deletion strains, locus YKR001C, strain vps1, active compounds read low",0.966
same,normalized growth,"S. cerevisiae deletion strains, locus YKR026C, strain gcn3, active compounds read low",1.01
same,normalized growth,"S. cerevisiae deletion strains, locus YKR091W, strain srl3, active compounds read low",1.02
same,normalized growth,"S. cerevisiae deletion strains, locus YLL001W, strain dnm1, active compounds read low",1.01
same,normalized growth,"S. cerevisiae deletion strains, locus YLL026W, active compounds read low",1.02
same,normalized growth,"S. cerevisiae deletion strains, locus YLL041C, strain sdh2, active compounds read low",1.02
same,normalized growth,"S. cerevisiae deletion strains, locus YLR027C, strain aat2, active compounds read low",1.02
same,normalized growth,"S. cerevisiae deletion strains, locus YLR039C, strain RIC1, active compounds read low",1.01
same,normalized growth,"S. cerevisiae deletion strains, locus YLR058C, strain SHM2, active compounds read low",0.994
same,normalized growth,"S. cerevisiae deletion strains, locus YLR102C, strain apc9, active compounds read low",0.99
same,normalized growth,"S. cerevisiae deletion strains, locus YLR221C, strain rsa3, active compounds read low",0.981
same,normalized growth,"S. cerevisiae deletion strains, locus YLR258W, strain gsy2, active compounds read low",1.01
same,normalized growth,"S. cerevisiae deletion strains, locus YLR262C, strain YPT6 (second series), active compounds read low",0.856 (active)
same,normalized growth,"S. cerevisiae deletion strains, locus YLR262C, strain YPT6, active compounds read low",1.03
same,normalized growth,"S. cerevisiae deletion strains, locus YLR268W, strain sec22, active compounds read low",0.997
same,normalized growth,"S. cerevisiae deletion strains, locus YLR320W, strain mms22, active compounds read low",0.963
same,normalized growth,"S. cerevisiae deletion strains, locus YLR330W, strain CHS5, active compounds read low",0.998
same,normalized growth,"S. cerevisiae deletion strains, locus YLR342W, strain FKS1 (second series), active compounds read low",0.975
same,normalized growth,"S. cerevisiae deletion strains, locus YLR342W, strain FKS1, active compounds read low",1.01
same,normalized growth,"S. cerevisiae deletion strains, locus YLR357W, strain rsc2, active compounds read low",1.03
same,normalized growth,"S. cerevisiae deletion strains, locus YLR370C, strain arc18, active compounds read low",1.01
same,normalized growth,"S. cerevisiae deletion strains, locus YLR371W, strain rom2, active compounds read low",0.972
same,normalized growth,"S. cerevisiae deletion strains, locus YLR384C, strain iki3, active compounds read low",0.996
same,normalized growth,"S. cerevisiae deletion strains, locus YLR418C, strain cdc73, active compounds read low",0.993
same,normalized growth,"S. cerevisiae deletion strains, locus YML016C, strain PPZ1, active compounds read low",0.993
same,normalized growth,"S. cerevisiae deletion strains, locus YML032C, strain rad52, active compounds read low",0.975
same,normalized growth,"S. cerevisiae deletion strains, locus YML120C, strain ndi1, active compounds read low",1.02
same,normalized growth,"S. cerevisiae deletion strains, locus YML124C, strain tub3, active compounds read low",0.983
same,normalized growth,"S. cerevisiae deletion strains, locus YMR058W, strain fet3, active compounds read low",1.01
same,normalized growth,"S. cerevisiae deletion strains, locus YMR078C, strain ctf18, active compounds read low",0.988
same,normalized growth,"S. cerevisiae deletion strains, locus YMR125W, strain sto1, active compounds read low",1
same,normalized growth,"S. cerevisiae deletion strains, locus YMR129W, active compounds read low",1.01
same,normalized growth,"S. cerevisiae deletion strains, locus YMR205C, strain PFK2, active compounds read low",0.985
same,normalized growth,"S. cerevisiae deletion strains, locus YMR223W, strain ubp8, active compounds read low",0.966
same,normalized growth,"S. cerevisiae deletion strains, locus YMR231W, strain pep5, active compounds read low",1
same,normalized growth,"S. cerevisiae deletion strains, locus YMR263W, strain SAP30, active compounds read low",1.01
same,normalized growth,"S. cerevisiae deletion strains, locus YMR307W, strain GAS1, active compounds read low",0.892
same,normalized growth,"S. cerevisiae deletion strains, locus YNL067W, strain RPL9B, active compounds read low",0.999
same,normalized growth,"S. cerevisiae deletion strains, locus YNL071W, strain lat1, active compounds read low",0.999
same,normalized growth,"S. cerevisiae deletion strains, locus YNL128W, strain TEP1, active compounds read low",0.992
same,normalized growth,"S. cerevisiae deletion strains, locus YNL153C, strain GIM3, active compounds read low",0.998
same,normalized growth,"S. cerevisiae deletion strains, locus YNL209W, strain ssb2, active compounds read low",1
same,normalized growth,"S. cerevisiae deletion strains, locus YNL233W, strain BNI4, active compounds read low",1
same,normalized growth,"S. cerevisiae deletion strains, locus YNL248C, strain rpa49, active compounds read low",1.01
same,normalized growth,"S. cerevisiae deletion strains, locus YNL250W, strain rad50, active compounds read low",0.992
same,normalized growth,"S. cerevisiae deletion strains, locus YNL271C, strain bni1, active compounds read low",0.988
same,normalized growth,"S. cerevisiae deletion strains, locus YNL298W, strain CLA4, active compounds read low",0.977
same,normalized growth,"S. cerevisiae deletion strains, locus YNL307C, strain MCK1, active compounds read low",0.964
same,normalized growth,"S. cerevisiae deletion strains, locus YNL322C, strain KRE1 (second series), active compounds read low",0.985
same,normalized growth,"S. cerevisiae deletion strains, locus YNL322C, strain KRE1, active compounds read low",1.01
same,normalized growth,"S. cerevisiae deletion strains, locus YNR049C, strain mso1, active compounds read low",1.01
same,normalized growth,"S. cerevisiae deletion strains, locus YNR052C, strain pop2, active compounds read low",0.96
same,normalized growth,"S. cerevisiae deletion strains, locus YOL006C, strain TOP1, active compounds read low",1.02
same,normalized growth,"S. cerevisiae deletion strains, locus YOL012C, strain htz1",0.957
same,normalized growth,"S. cerevisiae deletion strains, locus YOL147C, strain pex11, active compounds read low",0.985
same,normalized growth,"S. cerevisiae deletion strains, locus YOR001W, strain rrp6, active compounds read low",0.987
same,normalized growth,"S. cerevisiae deletion strains, locus YOR061W, strain CKA2, active compounds read low",1.01
same,normalized growth,"S. cerevisiae deletion strains, locus YOR069W, strain VPS5, active compounds read low",0.992
same,normalized growth,"S. cerevisiae deletion strains, locus YOR070C, strain gyp1, active compounds read low",1.02
same,normalized growth,"S. cerevisiae deletion strains, locus YOR080W, strain dia2, active compounds read low",1.01
same,normalized growth,"S. cerevisiae deletion strains, locus YOR083W, strain WHI5, active compounds read low",1
same,normalized growth,"S. cerevisiae deletion strains, locus YOR106W, strain vam3, active compounds read low",0.967
same,normalized growth,"S. cerevisiae deletion strains, locus YOR136W, strain idh2, active compounds read low",0.972
same,normalized growth,"S. cerevisiae deletion strains, locus YOR144C, strain elg1, active compounds read low",0.982
same,normalized growth,"S. cerevisiae deletion strains, locus YOR184W, strain ser1, active compounds read low",0.962
same,normalized growth,"S. cerevisiae deletion strains, locus YOR265W, strain rbl2, active compounds read low",1.01
same,normalized growth,"S. cerevisiae deletion strains, locus YOR270C, strain vph1, active compounds read low",0.982
same,normalized growth,"S. cerevisiae deletion strains, locus YOR290C, strain snf2, active compounds read low",0.984
same,normalized growth,"S. cerevisiae deletion strains, locus YOR316C, strain cot1, active compounds read low",0.995
same,normalized growth,"S. cerevisiae deletion strains, locus YPL051W, strain arl3, active compounds read low",0.978
same,normalized growth,"S. cerevisiae deletion strains, locus YPL055C, strain LGE1, active compounds read low",0.996
same,normalized growth,"S. cerevisiae deletion strains, locus YPL078C, strain atp4, active compounds read low",1.02
same,normalized growth,"S. cerevisiae deletion strains, locus YPL106C, strain sse1, active compounds read low",1.06
same,normalized growth,"S. cerevisiae deletion strains, locus YPL240C, strain hsp82, active compounds read low",1.01
same,normalized growth,"S. cerevisiae deletion strains, locus YPL241C, strain CIN2, active compounds read low",1
same,normalized growth,"S. cerevisiae deletion strains, locus YPR119W, strain clb2, active compounds read low",0.998
same,normalized growth,"S. cerevisiae deletion strains, locus YPR141C, strain kar3, active compounds read low",0.994
same,normalized growth,"S. cerevisiae deletion strains, locus YPR163C, strain tif3, active compounds read low",0.97
same,normalized growth,"S. cerevisiae deletion strains, locus YPR167C, strain met16, active compounds read low",0.991
same,normalized growth,"S. cerevisiae deletion strains, strain wtn01, active compounds read low",1
same,normalized growth,"S. cerevisiae strains, strain wild type, active compounds read low",1
